# Measured values reported in the supplement of paper PMC8183993.
# Values joined by “and” are separate entries in the source; they are usually repeats but may differ in a detail not shown here. Equal values may be shown once. Where a name gives a salt, the structure may show the parent alone. ± gives the standard deviation of the averaged measurements. The full ranking holds about 3,200 compounds; the median of “nuclei count (viability) relative to DMSO” is about 99, and the lowest 2% start at about 16. Many of the other results were omitted from the sample, so the lowest values are more common in it than they were.
# Tested on: U2OS
# Test: nuclei count (viability) relative to DMSO (% of DMSO); higher = more viable cells
# Settings: 10 µM; 24 h
# Description: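 Primary image-based screen in U2OS cells: compounds at 10 uM for 24 h, then a 1 h o-propargyl-puromycin (OPP) pulse, click labelling, and high-throughput microscopy. Mean cytoplasmic OPP intensity and nuclei count were normalised to DMSO wells within each plate (DMSO = 100) and averaged over triplicate plates.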
row,Compound,nuclei count
1,O=C1[C@@H]2[C@H]3CC[C@H](C3)[C@@H]2C(=O)N1C[C@@H]1CCCC[C@H]1CN1CCN(c2nsc3ccccc23)CC1 [Lurasidone HCl],102
2,CCN1CCN(c2ccc(Nc3cc(N(C)C(=O)Nc4c(Cl)c(OC)cc(OC)c4Cl)ncn3)cc2)CC1,96.4
3,CC(C)[C@H](NS(=O)(=O)c1ccc(-c2ccc(Br)cc2)cc1)C(=O)O,97.3
4,CC1(C)C[C@@H]1C(=O)N/C(=C\CCCCSC[C@H](N)C(=O)O)C(=O)O [Cilastatin sodium],96.7
5,CC1(C)C[C@@H]1C(=O)N/C(=C\CCCCSC[C@H](N)C(=O)O)C(=O)O [Cilastatin],91.5
6,COC1=CC(c2cc3ccccc3[nH]2)=N/C1=C\c1[nH]c(C)cc1C [Obatoclax mesylate (GX15-070)],45.5
7,CC[C@]1(O)C[C@H]2CN(CCc3c([nH]c4ccccc34)[C@@](C(=O)OC)(c3cc4c(cc3OC)N(C=O)[C@H]3[C@@](O)(C(=O)OC)[C@H](OC(C)=O)[C@]5(CC)C=CCN6CC[C@]43[C@@H]65)C2)C1 [Vincristine],18.1
8,CC[C@]1(O)C[C@@H]2CN(CCc3c([nH]c4ccccc34)[C@@](C(=O)OC)(c3cc4c(cc3OC)N(C)[C@H]3[C@@](O)(C(=O)OC)[C@H](OC(C)=O)[C@]5(CC)C=CCN6CC[C@]43[C@@H]65)C2)C1 [Vinblastine],100
9,CC[C@]1(O)C[C@@H]2CN(CCc3c([nH]c4ccccc34)[C@@](C(=O)OC)(c3cc4c(cc3OC)N(C)[C@H]3[C@@](O)(C(=O)OC)[C@H](OC(C)=O)[C@]5(CC)C=CCN6CC[C@]43[C@@H]65)C2)C1 [Vinblastine sulfate],16.8
10,CCC1=C[C@@H]2CN(C1)Cc1c([nH]c3ccccc13)[C@@](C(=O)OC)(c1cc3c(cc1OC)N(C)[C@H]1[C@@](O)(C(=O)OC)[C@H](OC(C)=O)[C@]4(CC)C=CCN5CC[C@]31[C@@H]54)C2 [Vinorelbine (Navelbine)],16.1
11,CC[C@]12C=CCN3CC[C@@]4(c5cc([C@@]6(C(=O)OC)C[C@@H]7C[C@@H](C(C)(F)F)CN(Cc8c6[nH]c6ccccc86)C7)c(OC)cc5N(C)[C@H]4[C@@](O)(C(=O)OC)[C@@H]1OC(C)=O)[C@@H]32 [Vinflunine Tartrate],14.1
12,CC[C@]1(O)C[C@H]2CN(CCc3c([nH]c4ccccc34)[C@@](C(=O)OC)(c3cc4c(cc3OC)N(C=O)[C@H]3[C@@](O)(C(=O)OC)[C@H](OC(C)=O)[C@]5(CC)C=CCN6CC[C@]43[C@@H]65)C2)C1 [Vincristine sulfate],17.8
13,O=C(c1cc(O)c(O)c(O)c1)c1ccc(O)c(O)c1O [Exifone],94.1
14,COc1ccccc1N1CCN(CCN(C(=O)C2CCCCC2)c2ccccn2)CC1,101
15,Cn1nc(C(C)(C)C)cc1C(=O)N[C@@H](Cc1cccc(Cl)c1)C(=O)NCC#N [Cathepsin Inhibitor 1],107
16,CC(C)c1cc(C(C)C)c(CC(=O)NS(=O)(=O)Oc2c(C(C)C)cccc2C(C)C)c(C(C)C)c1 [Avasimibe (CI-1011)],99.4
17,NC(N)=S [Thiourea],103
18,Nc1nc(N)c2nc(-c3cccc(O)c3)cnc2n1,94.7 ± 4.5
19,c1ccc2sc(N3CCN(Cc4ccc5c(c4)OCO5)CC3)nc2c1 [2-[1-(4-Piperonyl)piperazinyl]benzothiazole],111
20,CC(C)c1nc(CN(C)C(=O)N[C@@H](CCN2CCOCC2)C(=O)N[C@H](CC[C@H](Cc2ccccc2)NC(=O)OCc2cncs2)Cc2ccccc2)cs1 [Cobicistat (GS-9350)],96.2
21,C[C@H](N[C@@H](CCc1ccccc1)C(=O)O)C(=O)N1CCC[C@H]1C(=O)O [Enalaprilat dihydrate],94.3
22,CC(C)C[C@H](NC(=O)[C@H](CCc1ccccc1)NC(=O)CN1CCOCC1)C(=O)N[C@@H](Cc1ccccc1)C(=O)N[C@@H](CC(C)C)C(=O)[C@@]1(C)CO1 [Carfilzomib (PR-171)],7.25

row,Compound,nuclei count
1,CC1OC2(CS1)CN1CCC2CC1 (stereo unspecified) [Cevimeline hydrochloride],101
2,Cc1ccc(C(=O)c2cc(/C=C/C(=O)NO)n(C)c2)cc1,92.7
3,CN(Cc1ccccc1)C(=O)[C@H](Cc1ccc2ccccc2c1)NC(=O)[C@@H]1C[C@@H](O)CN1C(=O)c1cn(C)c2ccccc12,98
4,Cc1cc2c(cc1C1(c3ccc(C(=O)O)cn3)CC1)C(C)(C)CCC2(C)C,102
5,CCc1cncnc1N1CCN(Cc2nc3ccc(C(F)(F)F)cc3[nH]2)CC1,99.88 ± 0.89
6,Cc1nc2ccc(NC(=O)Nc3ccnc4cccnc34)cc2o1,99.6
7,NC(=O)Nc1sc(-c2ccc(F)cc2)cc1C(N)=O,47 ± 0.38
8,Cc1c(C(=O)NC2CCCCC2)sc2nc3ccc(N)cc3n12,99.5
9,NC(=O)Nc1cc(-c2cccc(F)c2)sc1C(=O)N[C@H]1CCCNC1,7.62
10,Cc1ccc2c(c1)C(=O)C1(O)CCN(c3ccccc3)C1=N2 (stereo unspecified) [(?)-Blebbistatin],96.3
11,CC(C(=O)Nc1cccc(/N=C/c2c(O)ccc3ccccc23)c1)c1ccccc1 (stereo unspecified) [Salermide],101
12,Cc1cc(/C=C/c2ccc3cc(N(C)C)ccc3[n+]2C)c(C)n1-c1ccccc1 [Pyrvinium pamoate],6.32
13,CN1CCN(CCc2ccc(Cl)c(Cl)c2)CC1 [BD 1063 dihydrochloride],104
14,OC(c1ccccc1)C1CCN(CCc2ccccc2)CC1 (stereo unspecified),99.4
15,NS(=O)(=O)c1cccc2c1c([N+](=O)[O-])cc1nc(O)c(O)nc12 [NBQX disodium salt],109
16,NS(=O)(=O)c1cccc2c1c([N+](=O)[O-])cc1nc(O)c(O)nc12,98.7
17,CCOc1cc(N2CCC(O)CC2)ccc1Nc1ncc2c(n1)N(C)c1ccccc1C(=O)N2C,95.5
18,COc1cc(N2CCC(N)CC2)ccc1Nc1ncc(Cl)c(-c2c[nH]c3ccccc23)n1,7.03
19,CNC(=O)c1ccccc1Nc1nc(Nc2ccc(N3CCOCC3)cc2OC)ncc1Cl,38.9 ± 1.6
20,CN(C(=O)c1ccc(F)cc1C(F)(F)F)C1CCN(c2nnc(-c3ccnn3C)c3ccccc23)CC1,101
21,C1=N/C2=N/c3ccc(OCCN4CCCC4)c(c3)COC/C=C/COCc3cccc(c3)C(=C1)N2 [Pacritinib (SB1518)],16.7
22,"Cn1c(CNc2ccc(C(=N)N)cc2)nc2cc(C(=O)N(CCC(=O)O)c3ccccn3)ccc21 [BIBR 953 (Dabigatran etexilate, Pradaxa)]",108

row,Compound,nuclei count
1,N=C(N)NC(=N)Nc1ccccc1 [1-Phenylbiguanide hydrochloride],95.6
2,CN(C)CCCn1cc(C2=C(c3c[nH]c4ccccc34)C(=O)NC2=O)c2ccccc21,55.6 and 47.3
3,Cn1cc(C2=C(c3ccc(Cl)cc3Cl)C(=O)NC2=O)c2ccccc21,94.8 and 92.7
4,Cn1cc(C2=C(c3cn(CCCSC(=N)N)c4ccccc34)C(=O)NC2=O)c2ccccc21 [Ro 31-8220 Mesylate],29.7
5,Cn1cc(C2=C(c3cn(CCCSC(=N)N)c4ccccc34)C(=O)NC2=O)c2ccccc21 [Ro 31-8220 mesylate],10.6
6,O=C(O)CCC/C=C\C[C@@H]1CO[C@H](C(F)(F)F)O[C@@H]1c1ccccc1O,102
7,O=C(O)CNC(=O)C(CS)Cc1ccccc1 (racemic) [DL-Thiorphan],113
8,CNC(C)C1CCC(N)C(OC2C(N)CC(N)C(OC3OCC(C)(O)C(NC)C3O)C2O)O1 (stereo unspecified) [Gentamycin sulfate (Gentacycol)],79.5
9,CC(C)c1noc(N2CCC(COc3ccc(-c4ccc(S(C)(=O)=O)cc4)nc3)CC2)n1,109
10,C=C(NC(=O)C(=C)NC(=O)c1csc(C2=N[C@@H]3c4csc(n4)[C@H]4NC(=O)c5csc(n5)[C@H]([C@](C)(O)[C@@H](C)O)NC(=O)[C@H]5CSC(=N5)/C(=C/C)NC(=O)[C@H]([C@@H](C)O)NC(=O)c5csc(n5)[C@]3(CC2)NC(=O)[C@H](C)NC(=O)C(=C)NC(=O)[C@H](C)NC(=O)[C@H]([C@@H](C)CC)N[C@@H]2C=Cc3c([C@H](C)O)cc(nc3[C@H]2O)C(=O)O[C@@H]4C)n1)C(N)=O [Thiostrepton],16.2
11,CC(=O)OC[C@H]1O[C@@H]([S-])[C@H](OC(C)=O)[C@@H](OC(C)=O)[C@@H]1OC(C)=O.CCP(CC)CC.[Au+] [Auranofin],13.4
12,CCN(C(=O)CO)[C@H]1CN(/C(=N\C#N)Nc2cccc(OC(F)F)c2)N=C1c1ccc(Cl)c(Cl)c1,111
13,CN1CCN(c2nc(C3=C(c4c[nH]c5ccccc45)C(=O)NC3=O)c3ccccc3n2)CC1 [Sotrastaurin (AEB071)],95.2 ± 3.4
14,O=C(/C=C/c1ccc(O)cc1)CC(=O)/C=C/c1ccc(O)cc1 [bis-demethoxycurcumin],93.2
15,C=CC(=O)Nc1cccc(Nc2nc(Nc3ccc(NC4CN(CCF)C4)cc3OC)ncc2C(F)(F)F)c1,20.7
16,C=CC(=O)Nc1cccc(Nc2nc(Nc3ccc(N4CCN(C(C)=O)CC4)cc3OC)ncc2C(F)(F)F)c1,57.6
17,CC(=O)NCC(=O)N1[C@@H]2CC[C@H]1c1ccc(Nc3ncc(C(F)(F)F)c(NC4CCC4)n3)cc12,16.4
18,COc1ccc(Br)cc1S(=O)(=O)NC(=O)/C=C/c1ccccc1Cc1ccc2ccccc2c1,104
19,O=C1c2ccccc2-c2nc3nonc3nc21,44
20,CCCCCCCc1ccc(CCc2cccc(O)c2C(=O)O)cc1,7.35
21,CCCCCCCCc1ccc(-c2ccc(C(=O)O)cc2)cc1,108
22,CCCCCCCCc1ccc(CCC(N)(CO)CO)cc1 [Fingolimod (FTY720)],18.9 ± 0.71
